Laboratory results as given in PubChem BioAssay AID1159580 (chemical genetic matrix, 2015).
Hit rate of the full screen: of about 5,500 compounds, about 2,000 (36%) were called active. Not shown: some 18% with an inconclusive outcome. Rule as the data show it: active = normalized growth mostly below about 0.91 (no sharp cut-off); inconclusive = no clear call, values can overlap the other calls; inactive = mostly above about 0.92. The list shows a part of the results.

Experiment: chemical genetic growth profiling, strain panel (AID 1159580);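 also: tested at 20 µM; growth read once vehicle control cultures reached saturation at 30 °C; 1 = growth at the plate median or of vehicle wells; lower values mean less growth of the strain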
Conditions: growth OD

Measured: normalized growth

COc1cc(NS(=O)(=O)c2ccc(N)cc2)ncn1
inactive: S. cerevisiae deletion strains, locus YJR075W, strain HOC1, hits give low values 0.984 | S. cerevisiae deletion strains, locus YKL009W, strain mrt4, hits give low values 0.982 | S. cerevisiae deletion strains, locus YKL068W, hits give low values 0.986 | S. cerevisiae deletion strains, locus YKL085W, strain MDH1 (second series), hits give low values 0.991 | S. cerevisiae deletion strains, locus YKL085W, strain MDH1, hits give low values 0.991 | S. cerevisiae deletion strains, locus YKL160W, strain elf1, hits give low values 0.98 | S. cerevisiae deletion strains, locus YKL190W, strain CNB1, hits give low values 0.978 | S. cerevisiae deletion strains, locus YKR001C, strain vps1, hits give low values 0.986 | S. cerevisiae deletion strains, locus YKR026C, strain gcn3, hits give low values 0.968 | S. cerevisiae deletion strains, locus YKR091W, strain srl3, hits give low values 0.99 | S. cerevisiae deletion strains, locus YLL001W, strain dnm1, hits give low values 0.974 | S. cerevisiae deletion strains, locus YLL026W, hits give low values 0.985 | S. cerevisiae deletion strains, locus YLL041C, strain sdh2, hits give low values 0.982 | S. cerevisiae deletion strains, locus YLR027C, strain aat2, hits give low values 0.988 | S. cerevisiae deletion strains, locus YLR039C, strain RIC1, hits give low values 1.02 | S. cerevisiae deletion strains, locus YLR058C, strain SHM2, hits give low values 0.972 | S. cerevisiae deletion strains, locus YLR102C, strain apc9, hits give low values 0.986 | S. cerevisiae deletion strains, locus YLR113W, strain HOG1, hits give low values 0.949 | S. cerevisiae deletion strains, locus YLR221C, strain rsa3, hits give low values 0.985 | S. cerevisiae deletion strains, locus YLR258W, strain gsy2, hits give low values 0.979 | S. cerevisiae deletion strains, locus YLR262C, strain YPT6 (second series), hits give low values 0.985 | S. cerevisiae deletion strains, locus YLR262C, strain YPT6, hits give low values 1.02 | S. cerevisiae deletion strains, locus YLR268W, strain sec22, hits give low values 0.948 | S. cerevisiae deletion strains, locus YLR320W, strain mms22, hits give low values 0.979 | S. cerevisiae deletion strains, locus YLR330W, strain CHS5, hits give low values 0.998 | S. cerevisiae deletion strains, locus YLR342W, strain FKS1 (second series), hits give low values 1.04 | S. cerevisiae deletion strains, locus YLR342W, strain FKS1, hits give low values 1.02 | S. cerevisiae deletion strains, locus YLR357W, strain rsc2, hits give low values 0.93 | S. cerevisiae deletion strains, locus YLR370C, strain arc18, hits give low values 0.979 | S. cerevisiae deletion strains, locus YLR371W, strain rom2, hits give low values 0.992 | S. cerevisiae deletion strains, locus YLR384C, strain iki3, hits give low values 0.974 | S. cerevisiae deletion strains, locus YLR418C, strain cdc73, hits give low values 0.983 | S. cerevisiae deletion strains, locus YML016C, strain PPZ1, hits give low values 0.992 | S. cerevisiae deletion strains, locus YML032C, strain rad52, hits give low values 0.991 | S. cerevisiae deletion strains, locus YML120C, strain ndi1, hits give low values 1.01 | S. cerevisiae deletion strains, locus YML124C, strain tub3, hits give low values 0.988 | S. cerevisiae deletion strains, locus YMR058W, strain fet3, hits give low values 0.993 | S. cerevisiae deletion strains, locus YMR078C, strain ctf18, hits give low values 0.981 | S. cerevisiae deletion strains, locus YMR125W, strain sto1, hits give low values 0.963 | S. cerevisiae deletion strains, locus YMR129W, hits give low values 0.996 | S. cerevisiae deletion strains, locus YMR205C, strain PFK2, hits give low values 0.992 | S. cerevisiae deletion strains, locus YMR223W, strain ubp8, hits give low values 0.981 | S. cerevisiae deletion strains, locus YMR231W, strain pep5, hits give low values 0.975 | S. cerevisiae deletion strains, locus YMR263W, strain SAP30, hits give low values 0.982 | S. cerevisiae deletion strains, locus YMR307W, strain GAS1, hits give low values 1.1 | S. cerevisiae deletion strains, locus YNL067W, strain RPL9B, hits give low values 0.981 | S. cerevisiae deletion strains, locus YNL071W, strain lat1, hits give low values 0.969 | S. cerevisiae deletion strains, locus YNL153C, strain GIM3, hits give low values 0.965 | S. cerevisiae deletion strains, locus YNL183C, strain NPR1, hits give low values 0.933 | S. cerevisiae deletion strains, locus YNL209W, strain ssb2, hits give low values 0.975 | S. cerevisiae deletion strains, locus YNL233W, strain BNI4, hits give low values 0.987 | S. cerevisiae deletion strains, locus YNL248C, strain rpa49, hits give low values 0.931 | S. cerevisiae deletion strains, locus YNL250W, strain rad50, hits give low values 0.979 | S. cerevisiae deletion strains, locus YNL271C, strain bni1, hits give low values 0.992 | S. cerevisiae deletion strains, locus YNL298W, strain CLA4, hits give low values 0.983 | S. cerevisiae deletion strains, locus YNL307C, strain MCK1, hits give low values 0.979 | S. cerevisiae deletion strains, locus YNL322C, strain KRE1 (second series), hits give low values 0.955 | S. cerevisiae deletion strains, locus YNL322C, strain KRE1, hits give low values 0.991 | S. cerevisiae deletion strains, locus YNR049C, strain mso1, hits give low values 0.979 | S. cerevisiae deletion strains, locus YNR052C, strain pop2, hits give low values 0.987 | S. cerevisiae deletion strains, locus YOL006C, strain TOP1, hits give low values 0.965 | S. cerevisiae deletion strains, locus YOL012C, strain htz1 1.08 | S. cerevisiae deletion strains, locus YOL147C, strain pex11, hits give low values 0.982 | S. cerevisiae deletion strains, locus YOR001W, strain rrp6, hits give low values 0.998 | S. cerevisiae deletion strains, locus YOR061W, strain CKA2, hits give low values 0.961 | S. cerevisiae deletion strains, locus YOR069W, strain VPS5, hits give low values 0.992 | S. cerevisiae deletion strains, locus YOR070C, strain gyp1, hits give low values 0.984 | S. cerevisiae deletion strains, locus YOR080W, strain dia2, hits give low values 0.977 | S. cerevisiae deletion strains, locus YOR083W, strain WHI5, hits give low values 0.989 | S. cerevisiae deletion strains, locus YOR106W, strain vam3, hits give low values 0.981 | S. cerevisiae deletion strains, locus YOR136W, strain idh2, hits give low values 0.981 | S. cerevisiae deletion strains, locus YOR144C, strain elg1, hits give low values 0.982 | S. cerevisiae deletion strains, locus YOR184W, strain ser1, hits give low values 0.989 | S. cerevisiae deletion strains, locus YOR231W, strain MKK1, hits give low values 0.97 | S. cerevisiae deletion strains, locus YOR265W, strain rbl2, hits give low values 0.991 | S. cerevisiae deletion strains, locus YOR270C, strain vph1, hits give low values 0.95 | S. cerevisiae deletion strains, locus YOR290C, strain snf2, hits give low values 0.976 | S. cerevisiae deletion strains, locus YOR316C, strain cot1, hits give low values 0.982 | S. cerevisiae deletion strains, locus YPL051W, strain arl3, hits give low values 0.981 | S. cerevisiae deletion strains, locus YPL055C, strain LGE1, hits give low values 0.92 | S. cerevisiae deletion strains, locus YPL078C, strain atp4, hits give low values 0.988 | S. cerevisiae deletion strains, locus YPL106C, strain sse1, hits give low values 0.969 | S. cerevisiae deletion strains, locus YPL240C, strain hsp82, hits give low values 0.997 | S. cerevisiae deletion strains, locus YPL256C, strain CLN2, hits give low values 0.974 | S. cerevisiae deletion strains, locus YPR119W, strain clb2, hits give low values 0.982 | S. cerevisiae deletion strains, locus YPR141C, strain kar3, hits give low values 0.97 | S. cerevisiae deletion strains, locus YPR163C, strain tif3, hits give low values 0.985 | S. cerevisiae deletion strains, locus YPR167C, strain met16, hits give low values 0.994 | S. cerevisiae deletion strains, strain wtn01, hits give low values 0.981 | S. cerevisiae strains, strain wild type, hits give low values 0.981
